# The sample as a whole holds a higher share of hits than the screen did.
# HIV RNase H inh-1 = blocks HIV-1 RNase H cleavage of RNA/DNA duplex | inhibition, % at 10 µM | AID 565 | actives 1.9% (n = 65,000) | P04585 | RT-RNase H RNA/DNA duplex cleavage, fluorescence; in the data active means inhibition above about 50%
# RmlC RmlD mix = inhibitors of RmlC and RmlD coupled enzymes; RmlC/RmlD coupled enzyme inhibition, 384-well mixture HTS; inhibition, % at 5.5 µM; actives 0.39% (n = 110,000); in the data active means inhibition above about 30%, passing the limit was not always enough; inconclusive means no clear call, values can overlap the other calls
# HIV RNase H inh-2 = confirmation of HIV-1 reverse transcriptase RNase H inhibitors. Recombinant RT RNase H, fluorescent RNA/DNA duplex cleavage. inhibition, % at 10 µM. actives 39% (n = 1,000). shares compounds with HIV RNase H inh-1; in the data active means inhibition above about 48%; inconclusive means no clear call, values can overlap the other calls
# Numbers stand for hits; - = inactive; ? = inconclusive; . = no result shown.
SMILES,HIV RNase H inh-1,RmlC RmlD mix,HIV RNase H inh-2
Cc1cc(NC(=O)c2ccc3c(c2)C(=O)N(C2CCCCC2)C3=O)no1,64,-,-
COC(=O)C1=C(C)N(CCc2cc(OC)c(OC)c(OC)c2)C(=O)N[C@H]1c1ccccc1,.,-,.
Cc1ccc2nc3c(cc(C(=O)NCCCn4ccnc4)n3C)c(=O)n2c1,-,61.6,.
COc1ccc(N2CCN(C(c3ccccc3OC)c3nnnn3Cc3ccco3)CC2)cc1 (configuration not stated),51,-,.
COc1ccc(-n2cnnc2SCC(=O)c2cc(C)n(Cc3cccs3)c2C)cc1,-,-,.
COC(=O)c1ccc2c(c1)N(Cc1nc(-c3cccc(Cl)c3)oc1C)C(=O)C1CCCN21 (configuration not stated),-,.,.
Cc1ccc(C(=O)CSc2nnc(-c3ccccc3)o2)cc1,.,-,.
CCN(C(=O)c1c(C)cc(=O)oc1C)c1ccc2c(c1)OCO2,.,-,.
O=C(c1cc(S(=O)(=O)N2CCCCC2)ccc1F)N1CCCCC1,-,-,.
Cc1sc2nc(C(C)Nc3ccccc3N3CCOCC3)[nH]c(=O)c2c1C (configuration not stated),65,-,78
COc1cccc(C2=CC(=O)CC(c3ccco3)C2)c1 (configuration not stated),.,-,.
COC(=O)c1ccc(CSc2nc3c(cnn3-c3ccc(Cl)cc3)c(=O)[nH]2)o1,58.5,-,-
COc1ccc(N2CCN(Cc3cc(=O)oc4cc5c(cc34)CCCC5)CC2)cc1,81,-,63
CCC1=C[C@H]2CN(C1)Cc1c([nH]c3ccccc13)[C@@](C(=O)OC)(c1cc3c(cc1OC)N(C)[C@H]1[C@@](O)(C(=O)OC)[C@H](OC(C)=O)[C@]4(CC)C=CCN5CC[C@]31[C@@H]54)C2,.,-,.
CCCCN(CC)S(=O)(=O)c1ccc(C(=O)Nc2nnc(-c3cccs3)o2)cc1,74,-,?
O=C(CSc1nnc(Cc2ccccc2)o1)Nc1ccc2c(c1)OCO2,.,-,.
COC(=O)c1ccc2c(c1)NC(=O)C(N1CCCC1)S2 (configuration not stated),-,-,.
CC(C)(C)CN1C(=O)C(=O)NC[C@@H]1CCCCN,.,-,.
CC1SC(c2ccc(Cl)cc2Cl)NC1=O (configuration not stated),.,-,.
N#Cc1cc2c([nH]c1=S)CCCCCC2,81,-,-
C#CCOCCOCCOCCNc1nc(N2CCN(C(=O)Cn3cc(CC(C)O)nn3)CC2)nc(N2CCN(C(=O)[C@H](C)n3cc(CCCN=C(N)N)nn3)CC2)n1 (some centres not stated),.,-,.
Nn1c(SCC(=O)Nc2ccc3c(c2)OCO3)nnc1-c1ccncc1,-,.,.
Cc1cc(NC(=O)CSc2nc3ccccc3c(=O)n2Cc2ccc(F)cc2)no1,68,-,-
c1ccc(-c2nnc3sc(-c4csc5c4CCCC5)nn23)cc1,69,-,?
CS(=O)(=O)N1CC(C(=O)NC2CCCC2)Oc2ccc(Cl)cc21 (configuration not stated),.,-,.
SMILES,HIV RNase H inh-1,RmlC RmlD mix,HIV RNase H inh-2
CCOCCn1c(SCc2ccc(F)cc2)nc2c1c(=O)[nH]c(=O)n2C,-,-,.
COc1ccc2c(c1)[nH]c1c(=O)n(CCCN3CCOCC3)cnc12,.,-,.
O=C(NCCc1nc(-c2ccccc2)no1)c1ccco1,.,-,.
CCC(C)c1ccc2oc(-c3ccc(NC(=O)c4ncn[nH]4)cc3)nc2c1 (configuration not stated),64,-,71
C/C(Cl)=C/CSc1nc2c(c(=O)[nH]c(=O)n2C)n1C(C)C,-,-,.
O=C(NCc1cccc(Br)c1)C1CC(c2ccccc2C(F)(F)F)=NO1 (configuration not stated),.,-,.
CCOC(=O)c1oc2c(CN3CCN(C)CC3)c(O)ccc2c(=O)c1-c1ccccc1OC,-,-,.
Cc1cc(C(=O)CSc2nnc(-c3ccc(OC(F)F)cc3)o2)c(C)n1Cc1cccs1,79,-,67
COC(=O)c1ccc2c(c1)NC(=O)C(N1CCCCC1)S2 (configuration not stated),-,-,.
C=CCSc1nc2c(c(=O)[nH]c(=O)n2C)n1C/C=C(/C)Cl,-,-,.
Cc1ccc(S(=O)(=O)/C(C#N)=C/c2c(N3CC(C)OC(C)C3)nc3c(C)cccn3c2=O)cc1 (configuration not stated),.,-,.
Nn1cnn(Cc2ccccc2)c1=S,73,-,?
COC(=O)CN(c1ccc(F)cc1)S(=O)(=O)c1ccc2c(c1)OCCO2,-,-,.
CCC(=O)c1cc2c(C)cc(=O)oc2c(C)c1O,-,-,.
Cc1occc1-c1nnc2sc(-c3ccc(-c4ccc(Cl)cc4)o3)nn12,-,.,.
O=C(Nc1nnc(-c2ccc3c(c2)OCCO3)o1)c1ccc(Cc2ccccc2)cc1,59.0,-,-
Cc1ccc(NCc2ccccc2O)cc1,.,-,.
COC(=O)C1=C(CCc2ccccc2)NC(=O)NC1c1ccc([N+](=O)[O-])cc1 (configuration not stated),.,-,.
Cc1ccc(-c2c(C#N)c(N)nc3c2CCCC3)s1,.,-,.
COc1ccc(-c2ccc(N)[n+](CCCC(=O)O)n2)cc1,.,-,.
CCOC(=O)C(C)Sc1cc(CS(=O)(=O)c2ccccc2)nc(-c2ccccc2)n1 (configuration not stated),.,-,.
